The values below come from ChEMBL document CHEMBL4513216, “Probing the Open Global Health Chemical Diversity Library for Multistage-Active Starting Points for Next-Generation Antimalarials” (ACS Infect Dis, 2020).

Out of some 69,000 compounds screened, about 8,600 (12%) showed an effect of 50% or more. This is one part of a sample in which strong results are shown more often than they occur.

The subject of this assay is Plasmodium berghei. As to the kind of experiment: Screen against P. berghei liver stage (PbLuc), transformed with Luciferase, at 10uM. The class given is functional, HepG2. The settings on record: tested at 10 uM.
Consider `O=S(=O)(CCN1CCCCC1Cn1cccn1)c1ccccc1` (configuration not stated), for which the INHIBITION was found to be 25.8%.

Turning to `CO[C@H]1CCN(Cc2nccs2)C[C@@H]1Cc1ccccc1`, the INHIBITION amounted to 69.5%.

Regarding `CCN1CCc2[nH]cnc2C12CCN(C(=O)CCc1cccs1)CC2`, the INHIBITION is reported as 26%.

On to `Cc1nc(C(C)(C)NC(=O)Nc2cccc(C#N)c2)no1`, for which the INHIBITION is given as -4.74%.

Regarding `O=C(Nc1ccc(CCN2CCC(O)CC2)cc1)C1CCCOC1` (configuration not stated), the INHIBITION turned out to be 20.06%.

For `CCc1ccccc1OCCN1CCC(NS(C)(=O)=O)CC1`, the INHIBITION turned out to be 43.1%.

Regarding `Cc1ccc(OCCCNC(=O)Cc2nc3ncccn3n2)cc1`, the INHIBITION is recorded as 27.7%.

For the molecule `CN(CCc1ccccc1)Cc1cc(C(=O)N2CCN(C)C(=O)C2)no1`, the INHIBITION is recorded as -13.2%.

Take `NCc1cc(-c2ccccc2)n2nccc2n1`: the INHIBITION is on record as 41.2%.

Take `Cc1cccc(N2CCOCC3(C2)CN(c2cccnc2)C(=O)CO3)n1` (configuration not stated): the INHIBITION came to 41.4%.

Regarding `CNC(=O)[C@@H]1[C@H]2CN(Cc3ccccn3)CCN2C[C@H]1c1ccccc1`, the INHIBITION is 8.61%.

Consider `CC(C)n1cnnc1CCNCc1cn(CCC(N)=O)c2ccccc12`, for which the INHIBITION worked out at 6.94%.

For the molecule `CC(Cn1cccn1)NCc1nc(-c2ccccn2)no1` (configuration not stated), the INHIBITION was -62.7%.

For `O=C(c1ccccc1-c1nc[nH]n1)N1CCOC(C(F)(F)F)C1` (configuration not stated), the INHIBITION is given as 7.15%.

Take `COCCO[C@H]1CCN(c2cc(OC)ncn2)[C@H]1Cc1ccncc1`: the INHIBITION is reported as -39.2%.

For the molecule `COc1cccc(N2CCN(C(=O)c3noc4c3CCCC4)CC2)c1`, the INHIBITION is 12.6%.

With `CCn1c(CC2CCN(C(=O)C3COCCO3)CC2)nn(C)c1=O` (configuration not stated), the INHIBITION turned out to be 9.56%.

In the case of `CCNC(=O)[C@@H]1C[C@@H](NC(=O)c2ccc(C)s2)CN1Cc1ccccn1`, the INHIBITION is 18.9%.

On to `CC(C)COC[C@@H]1CC[C@H]2[C@H](CCN2C(=O)c2ccncc2F)O1`, for which the INHIBITION is 13.5%.

Take `CCNC(=O)[C@@H]1C[C@@H](NC(=O)c2ccc(C)cc2O)CN1CCCSC`: the INHIBITION was 15.9%.

In the case of `Cn1ccc(C(=O)N2C[C@@H]3CCN(c4cnccn4)C[C@@H]3C2)n1`, the INHIBITION stood at 24%.

`COCC(=O)NCc1ccc(-c2ncncc2C(=O)N(C)C)cc1`: the INHIBITION stood at 26.15%.

Take `O=C(CC1COCCN1S(=O)(=O)c1ccccc1)NCc1ccccn1` (configuration not stated): the INHIBITION was determined as 68.5%.

As to `Nc1nccc(N2CCC(Cc3ccccc3Cl)(C(=O)O)CC2)n1`, the INHIBITION is recorded as 23.5%.

For `Cc1[nH]c(=O)[nH]c(=O)c1CC(=O)N1CCCN(CC2CC2)C(C(C)C)C1` (configuration not stated), the INHIBITION was found to be -69.3%.

Regarding `CN1CCc2c(C#N)c(NCC3CCCO3)n3cnnc3c2C1` (configuration not stated), the INHIBITION amounted to -1.45%.

On to `Cc1cc(C)n(-c2ccc(C(=O)NCC(CO)Cc3cccs3)cc2)n1` (configuration not stated), for which the INHIBITION worked out at 23.9%.

As to `Cc1nc(-c2ccccc2)cc(C2CCNCC2)n1`, the INHIBITION is given as -25.3%.

Take `CCc1noc(CN2CCN(Cc3cccs3)CC2)n1`: the INHIBITION is reported as 3.73%.

In the case of `COc1cc(N2CC[C@@H](O)[C@@H]2Cc2ccncc2)ncn1`, the INHIBITION is 43.9%.

Take `CCS(=O)(=O)N1CCC(C(=O)NC(Cc2ccsc2)c2nccs2)CC1` (configuration not stated): the INHIBITION stood at 59%.

`NCCn1nc(C2CCN(Cc3ccccc3)C2)c2nccnc21` (configuration not stated): the INHIBITION turned out to be 60.5%.

With `O=C1CCC2(CCC(NC(=O)NCc3ccccc3)CC2)N1` (configuration not stated), the INHIBITION is -46.7%.

Take `Cc1nccn1C1CCCN(C(=O)c2cnc[nH]2)C1` (configuration not stated): the INHIBITION is -9.37%.

Turning to `CN1CCc2nc(C3CCCN(S(=O)(=O)N4CCCC4)C3)ncc2C1` (configuration not stated), the INHIBITION is 23.325%.

As for `O=C(Nc1cc(CSCCO)ccn1)c1ccc(Cl)o1`, the INHIBITION is 38.3%.

Turning to `O=C1CCC2(CCN(c3cccc(C(F)(F)F)n3)CC2)CN1CCO`, the INHIBITION turned out to be 47.9%.

For the molecule `O=C(NCCCN1CCOCC1)c1ccn(COc2ccc(F)cc2)n1`, the INHIBITION is -41.2%.

For `Cc1noc(C)c1CN1CCc2nn(C(C)C)c(=O)cc2C1`, the INHIBITION was 54.4%.

In the case of `N#CCCN(CC1CCCO1)C(=O)c1ccsc1` (configuration not stated), the INHIBITION turned out to be 57.9%.

With `COCCN1CCN(CC(O)c2ccc(OC(F)(F)F)cc2)CC1` (configuration not stated), the INHIBITION is -24.2%.

For the molecule `CN(CC(=O)NC(C)(C)C)Cc1cccc2c1OCCO2`, the INHIBITION is 65%.

In the case of `COC1CCN(C(=O)Cc2csc(-c3ccc(F)cc3)n2)CC1`, the INHIBITION was -7.35%.

Regarding `Cc1nc(C(F)(F)F)nc(N2CCC(O)(C(=O)O)CC2)c1C`, the INHIBITION is recorded as 24.4%.

With `COc1ccc(C(C)NCc2c[nH]nc2C)cc1OC` (configuration not stated), the INHIBITION was -43%.

Consider `O=C(Cc1ccc(F)cc1)N1CCn2c(Cn3cncn3)cnc2C1`, for which the INHIBITION was determined as 57.9%.

In the case of `CN(C)c1ncccc1CNC(=O)N1CCCC1CN1CCCCC1` (configuration not stated), the INHIBITION came to 11.6%.

In the case of `O=C(Cc1ccc(F)c(Br)c1)NC1CCN(CC(F)F)CC1`, the INHIBITION amounted to -60.4%.

Regarding `Cc1ccoc1C1=NNC(=CN2CCn3c(C)nnc3C2)O1`, the INHIBITION is on record as -21.7%.

For the molecule `CCCC(=O)N1CCC(Nc2nc(O)cc(-c3ccsc3)n2)CC1`, the INHIBITION is recorded as 10.7%.

Regarding `Cc1ccc(-c2cc(C(=O)NCCCc3csc(N)n3)[nH]n2)s1`, the INHIBITION is recorded as 56.5%.

With `Cc1noc(C)c1C(=O)N(C)C(C)c1ccc(S(C)(=O)=O)cc1` (configuration not stated), the INHIBITION is listed as 10.7%.
